ERp5 inh: ERp5 (human) disulfide isomerase inhibition; Q15084; hit rate 0.05% among 350,000; inhibition, % at 9.99 µM; ERp5 insulin aggregation, absorbance 650 nm, 90 min; AID 651711;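 active = mean replicate inhibition above about 25%, with every replicate also reaching it, limit read from the data, passing the limit was not always enough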
SIRT5 block: inhibitors of human sirtuin-5 desuccinylase; hit rate 1.1% among 330,000; Purified SirT5, succinyl-peptide AMC, trypsin-coupled fluorescence; AID 652115; inhibition, % at 15 µM; in the data active = inhibition above about 15%
HDAC3 inh: blocks human histone deacetylase 3; hit rate 0.15% among 320,000; inhibition, % at 8.3 µM; AID 2718; recombinant HDAC3, fluorogenic peptide/trypsin coupled, fluorescence; in the data active = inhibition above about 26%, passing the limit was not always enough
Target sequence (O15379 whole entry, looked up): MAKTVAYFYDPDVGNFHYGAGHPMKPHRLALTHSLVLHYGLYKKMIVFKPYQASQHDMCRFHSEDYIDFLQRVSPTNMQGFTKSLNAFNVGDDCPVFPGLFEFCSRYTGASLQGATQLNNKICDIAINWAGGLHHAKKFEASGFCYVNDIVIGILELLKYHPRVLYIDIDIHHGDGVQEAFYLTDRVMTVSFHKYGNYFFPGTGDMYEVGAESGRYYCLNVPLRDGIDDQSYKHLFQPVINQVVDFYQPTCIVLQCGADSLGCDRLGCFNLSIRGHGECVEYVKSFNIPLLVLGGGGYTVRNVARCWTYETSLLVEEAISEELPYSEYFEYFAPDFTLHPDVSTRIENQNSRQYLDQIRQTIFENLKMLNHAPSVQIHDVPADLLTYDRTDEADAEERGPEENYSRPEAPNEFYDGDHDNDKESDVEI
ERAP1 HTS inh: blocks human ERAP1 aminopeptidase activity | Q9NZ08 | recombinant ERAP1, Leu-AMC fluorescence, 60 min | inhibition, % at 10.7 µM | hit rate 0.15% among 340,000 | AID 652197;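 active = mean replicate inhibition of at least 30%, or all replicates individually reaching that 30% level; inactive = mean below 30% and not every replicate reaching it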;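 also: 0% = neutral control wells and 100% = L-leucinethiol positive control wells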
PDI turbidity: PDI (human) enzyme inhibition; PDI insulin aggregation turbidity, A650, 90 min; inhibition, % at 10 µM; hit rate 0.052% among 350,000; AID 588391;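 active = mean inhibition across replicates of 30% or more, whatever share of single replicates reach that level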
* hit, by the source's call; u = inconclusive; x = no result shown; ! = repeats disagree. The sample as a whole holds a higher share of hits than the screen did.

SMILES	ERp5 inh	SIRT5 block	HDAC3 inh	ERAP1 HTS inh	PDI turbidity
COc1ccc(S(=O)(=O)n2nc(OC(=O)c3ccncc3)cc2N)cc1	3.2	x	-3.9	-1.9	-5.3
Cc1cc(O)c(Sc2ncn[nH]2)cc1NS(=O)(=O)c1ccc(Cl)cc1	4.0	1.0	6.4	0.3	3.9
C[C@@H]1CN([C@@H](C)CO)C(=O)Cc2cc(NC(=O)CCN3CCOCC3)ccc2O[C@@H]1CN(C)Cc1ccncc1	2.1	16.0*	x	1.1	x
C[C@H]1CN([C@@H](C)CO)S(=O)(=O)c2ccc(C#CC(C)(C)O)cc2O[C@H]1CN(C)Cc1ccccc1	-0.8	-4.4	x	1.7	9.4
C[C@@H]1CN([C@H](C)CO)C(=O)c2cc(NC(=O)CCC(F)(F)F)ccc2O[C@@H](C)CCCCO[C@@H]1CN(C)Cc1ccc(C(F)(F)F)cc1	-5.9	21.2*	x	-0.3	x
O=C1N[C@@H](Cc2ccccc2)COCn2nncc2CC[C@@H]1Cc1ccccc1	-2.6	-2.8	x	0.9	x
CC(=O)N(c1nc(CCl)cs1)c1cccc(C)c1C	9.8	-6.0	-2.2	0.7	4.6
CCCNC(=O)C[C@@H]1C[C@H]2c3cc(NC(=O)CC4CC4)ccc3O[C@H]2[C@@H](CO)O1	-2.2	-2.2	x	-0.3	x
CCCNC(=O)Nc1ccc2c(c1)OC[C@@H](C)N(Cc1ccc(-c3ccccn3)cc1)C[C@H](C)[C@H](OC)CN(C)C2=O	-2.8	x	x	0.5	x
CC(C)NC(=O)N1C[C@@H]2[C@H](c3ccccc31)[C@H](CO)N2C(=O)c1ccncc1	-7.0	9.1	x	-5.8	x
COc1ccc(OC)c(C2Nc3ccccc3NC3=C2C(=O)CC(C)(C)C3)c1 (stereo not drawn)	1.4	19.6*	7.2	0.9	14.4
COC(=O)[C@@]1(Cc2ccccc2)C=C[C@@H](C)N1C(C)=O	3.4	0.5	0.9	-0.8	-2.4
COc1ccc(NC(=O)N2CC(=O)N3[C@@H](CO)[C@H](c4ccc(C#CCC5CCCC5)cc4)[C@@H]3C2)cc1	4.3	10.8	x	-2.5	x
COCC#Cc1ccc2c(c1)O[C@@H](CN(C)CC1CCCC1)[C@H](C)CN([C@@H](C)CO)S2(=O)=O	5.5	23.7*	x	-0.5	x
C[C@H](CO)N1C[C@H](C)[C@H](CN(C)S(=O)(=O)c2ccc(Oc3ccccc3)cc2)OCc2cn(nn2)CCCC1=O	0.6	1.1	x	-0.9	x
COCC(=O)N1[C@H](CO)[C@@H]2c3ccccc3N(C(=O)Nc3cc(F)ccc3F)C[C@@H]21	-0.4	3.1	x	-0.9	x
C[C@@H]1CCCCO[C@H](CN(C)Cc2ccc(C(F)(F)F)cc2)[C@H](C)CN([C@@H](C)CO)C(=O)c2cc(NC(=O)CCC(F)(F)F)ccc2O1	-2.4	5.4	x	-1.2	x
C[C@@H]1CN([C@H](C)CO)C(=O)c2cc(-c3cccc(C#N)c3)cnc2O[C@H]1CN(C)Cc1cncnc1	75.3*	-6.6	x	-0.6	x
CC(C)CC#Cc1ccc2c(c1)O[C@H](CN(C)CC1CCOCC1)[C@H](C)CN([C@@H](C)CO)S2(=O)=O	1.4	u	x	1.0	x
Cc1nn(-c2ccccc2)c2[nH]c(=O)cc(C(F)(F)F)c12	0.7	76.4*	-0.2	-3.7	-4.6
COc1ccc2c3c([nH]c2c1)[C@@H](CO)N(Cc1ccccc1OC)CC31CN(C)C1	-6.4	x	x	51.1*	x
COc1cccc(NC(=O)N2CC(=O)N3[C@H](C2)[C@@H](c2ccc(C#CC4CCCC4)cc2)[C@@H]3CO)c1	-5.6	15.7*	x	-1.9	x
COc1ccc(S(=O)(=O)N2CCCCN3[C@@H](CO)[C@H](c4ccc(C#CC(C)C)cc4)[C@@H]3C2)cc1	-1.2	15.4*	x	0.2	x
C[C@@H]1CN([C@@H](C)CO)C(=O)c2cc(NC(=O)Nc3ccc(F)cc3)ccc2O[C@H]1CN(C)C(=O)Nc1ccc(F)cc1	-2.1	-3.2	x	1.8	x
COC(=O)C[C@H]1C[C@H]2c3cc(NC(=O)c4cccnc4)ccc3O[C@H]2[C@@H](CO)O1	7.4	-4.0	x	-0.4	x
COc1ccc(S(=O)(=O)n2nc(OC(=O)c3ccc(C)cc3)cc2N)cc1	x	x	61.4*	x	5.9
CO[C@H]1CN(C)C(=O)c2cc(NC(=O)NC3CCCCC3)ccc2OC[C@H](C)N(CCc2ccccc2)C[C@@H]1C	-0.6	24.8*	x	-0.8	x
CCN1C(=O)NC(c2ccccc2)C1=O (stereo not drawn)	5.1	-4.2	-4.8	1.7	-4.8
C[C@@H]1CCCCO[C@@H](CN(C)C(=O)c2ccccc2)[C@@H](C)CN([C@@H](C)CO)C(=O)c2cc(NC(=O)Cc3ccccc3)ccc2O1	-2.9	0.7	x	-3.1	x
